In PubChem BioAssay AID1259415 (National Center for Advancing Translational Sciences (NCATS), 2018):
Hit rate of the full screen: of about 410,000 compounds, about 18,000 (4.4%) were called active. Inconclusive results (about 7%) are left out. The sample holds actives, similar compounds and a random draw of the others, so the mix is not that of the screen. Unmarked numbers belong to inactive results. Cut-off read from the data, not from the text of the source: active = activity change below about -60%; inconclusive = no clear call, values can overlap the other calls; inactive = above about -39%.

assay: qHTS Assay for inhibitors of the human cytomegalovirus (HCMV); conditions: HFF cells, HCMV-luciferase reporter, 72 h; at 57.5 µM; hits give low values
Method in brief: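 Screen run at 2 compound doses on HFFs infected with reporter HCMV, MOI 1 PFU/cell. Luciferase activity from cell lysates at 72 h post infection gave inhibition relative to buffer-only and Salinomycin wells.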
% is set by controls: 0 for no effect and ±100 for the full control effect.

Compound	activity change, negative = inhibition
Cc1nc2c(-c3ccc(F)cc3)c(C)nn2c(C)c1CCC(=O)N1CCN(c2ccccn2)CC1	-68.5% (active)
CSc1ccc(Cl)c(C(=O)OCC(=O)N2CC(C)OC(C)C2)c1 (stereo not given)	-9.66%
CCOC(=O)c1ccc(N2C(=O)c3n[nH]c(-c4ccco4)c3C2c2ccc(O)cc2)cc1 (stereo not given)	-8.9%
O=C1Nc2cc(C(=O)N3CCC(N4CCCCC4)CC3)ccc2S/C1=C\c1ccccc1	-88% (active)
CCOC(=O)c1ccc(NC(=O)Cn2c(=O)n(-c3ccc(C)cc3)c(=O)c3c2cnn3C)cc1	2.83%
Brc1ccc(Nc2c3c(nc4ncnn24)CCC3)cc1	-30.4%
O=C(CSc1nnc(-c2ccccc2F)o1)Nc1cccc(C(F)(F)F)c1	98.3%
COc1ccccc1C(=O)OCC(=O)NCCNC(=O)COC(=O)c1ccccc1OC	-25.9%
CCN(CC)c1ccc2oc(=O)c(C)nc2c1	-70.4% (active)
Cc1cccc(NC(=O)c2ccc3nc(C(C)C)oc3c2)c1C	-5.74%
COc1ccc(-c2cc(C(=O)Nc3sc4c(c3C(N)=O)CCCC4)no2)cc1	21.3%
CCn1nc(C)c(NC(=O)/C=C/c2ccc(OC)c(COc3ccc(Br)cc3)c2)c1C	-68% (active)
Cc1ccc2c(c1)C(O)(CC(=O)c1cccc(-n3cccc3)c1)C(=O)N2 (stereo not given)	-9.59%
COc1cc([C@H](Cc2ccccc2)NC(C)=O)oc(=O)c1	-10.1%
CC1CCCCN1CC(=O)N1CCCc2c1c(=O)oc1ccc(OCc3ccccc3)cc21 (stereo not given)	-2.34%
COC(=O)/C(=C1\Oc2ccc(C(C)(C)C)cc2S1)C(F)(F)F	-66.8% (active)
CCOc1ccc(NC(=O)C2CCN(S(=O)(=O)c3cc(-c4noc(C)n4)ccc3C)CC2)cc1	10.9%
COc1ccccc1C(=O)COC(=O)CNS(=O)(=O)c1ccc(NC(C)=O)cc1	5.34%
COC(=O)c1cc2n(n1)CCCNC2=O	14.4%
CCOC(=O)C1CCN(c2nc3c(S(=O)(=O)c4ccc(CC)cc4)nnn3c3ccc(Cl)cc23)CC1	10.1%
N/C(=N\OC(=O)CCc1ccccc1)c1ccc(Cl)cc1	10.6%
CC(C)Oc1ccc(NC(=O)c2cc3ccccc3o2)cc1	84.8%
CCOc1ccc(N(CC)C(=O)c2cc3c(=O)oc4ccccc4c3s2)cc1	5.06%
Cc1n[nH]c(C)c1S(=O)(=O)N1CCCC(C(=O)NCC2COc3ccccc3O2)C1 (stereo not given)	-37.1%
Oc1cccc(C2c3[nH]c4ccccc4c3CCN2Cc2cnn(-c3ccccc3)c2)c1 (stereo not given)	19.4%
